Screening results as filed in PubChem.
Rows were chosen to be rich in hits. Some 9.3% of all compounds tested hit in one or more screens of this group.
ELG1 repair inh – qHTS screen for small molecules that inhibit ELG1-dependent DNA repair in human embryonic kidney (HEK293T) cells expressing luciferase-tagged ELG1; hit rate 2.3% among 330,000; HEK293T ELG1-luciferase reporter, luminescence, 16 h; DNA damage induced by 5-fluorouridine; Potency, µM (titrated, usually from 46.1 µM), for the others: top-dose activity change, negative = inhibition, actives largely listed as inhibitors; note: % is set by controls: 0 for no effect and ±100 for the full control effect; nearly all actives have a fitted effect of over 55% in size
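Reporter activity after DNA damage by 5-fluorouridine is monitored. Compound-treated cells incubate 16 hr at 37 °C, then ONE-Glo is added for 30 min before luminescence reading.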
FLuc counter – qHTS profiling assay for firefly luciferase inhibitor/activator using purifed enzyme and Km concentrations of substrates (counterscreen for miR-21 project). Luciferin 4-monooxygenase (Photinus pyralis), P08659. purified FLuc, Km substrates, luminescence inhibition. Potency, µM (top dose mostly 57.5 µM), without a hit: at the top dose activity change, negative = inhibition, actives largely listed as inhibitors. hit rate 6.9% among 360,000. AID 588342, 2011;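 note: plate controls were vehicle for no effect and reference inhibitor for full effect; nearly all actives have a fitted effect of over 55% in size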
Target sequence (P08659 whole entry, looked up): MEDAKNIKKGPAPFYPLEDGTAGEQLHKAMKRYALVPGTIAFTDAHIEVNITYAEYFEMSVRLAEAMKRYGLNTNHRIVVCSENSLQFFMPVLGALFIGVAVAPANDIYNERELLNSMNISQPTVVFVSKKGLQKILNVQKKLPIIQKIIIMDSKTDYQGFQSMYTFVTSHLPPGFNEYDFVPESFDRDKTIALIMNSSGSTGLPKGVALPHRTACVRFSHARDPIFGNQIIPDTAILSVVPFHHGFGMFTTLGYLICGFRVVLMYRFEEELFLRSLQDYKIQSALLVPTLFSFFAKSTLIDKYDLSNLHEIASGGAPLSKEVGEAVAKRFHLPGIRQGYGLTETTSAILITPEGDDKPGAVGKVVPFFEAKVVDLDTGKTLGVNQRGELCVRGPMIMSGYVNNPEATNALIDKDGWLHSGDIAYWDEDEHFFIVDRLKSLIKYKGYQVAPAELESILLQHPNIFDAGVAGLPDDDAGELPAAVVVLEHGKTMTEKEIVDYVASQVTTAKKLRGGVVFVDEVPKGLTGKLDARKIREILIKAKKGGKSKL
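Purified P. pyralis luciferase, 10 nM final, with Km-level 10 uM D-luciferin and 10 uM ATP in 50 mM Tris acetate pH 7.5, 10 mM Mg acetate, 0.01% Tween-20, 0.05% BSA; 6-point qHTS titration about 60 µM downward; luminescence read.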
NPC1 promoter act – qHTS Assay for NPC1 Promoter Activators | Huh7 NPC1 promoter luciferase reporter, 24 h | Potency, µM (top dose mostly 9.22 µM), inactives show at the top dose activation, usual class: activators | hit rate 2.4% among 320,000 | AID 485313, 2010; note: % of control where 0% means no effect; nearly all actives have a fitted effect of over 60% in size
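Stably transfected Huh7 (NPC1 promoter→luciferase), 1500 cells/well in Opti-MEM + 10% FBS, 2 h settle, then compound 24 h at 37 °C. Luminescence after 10 min with Amplite reagent.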
SMN2 splice enh – qHTS Assay for Enhancers of SMN2 Splice Variant Expression | HEK293 SMN2-luciferase splicing reporter, luminescence, 30-36 h | Potency, µM (top dose mostly 46.1 µM), without a hit: top-dose activity change, positive = activation, actives largely listed as activators | hit rate 2.8% among 210,000 | AID 1458, 2008; note: % of control where 0% means no effect; nearly all actives have a fitted effect of over 55% in size
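HEK293 cells carry an SMN2 […]–luciferase reporter in which exon 7 inclusion puts luciferase in frame. Cells were plated 10-12 h before compound addition, then incubated 30-36 h at 37C. ONE-Glo luminescence was read; sodium butyrate at 4.5 mM final served as control.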
ELG1 genotox – qHTS screen for small molecules that induce genotoxicity in human embryonic kidney (HEK293T) cells expressing luciferase-tagged ELG1 | AID 504466, 2011 | hit rate 1.3% among 330,000 | Potency, µM (series often up to 46 µM), without a hit: at the top dose activity change, positive = activation, actives largely listed as activators | HEK293T ELG1-luciferase reporter, luminescence, 16 h; note: % of control where 0% means no effect; nearly all actives have a fitted effect of over 60% in size
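DMSO vehicle served as control against compound-treated ELG1-luciferase HEK293T cells; exposure lasted 16 hr at 37 °C and 5% CO2, followed by ONE-Glo luminescence detection after 30 min.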
Rab9 prom act – qHTS Assay for Rab9 Promoter Activators; AID 485297, 2010; hit rate 2.8% among 320,000; Potency, µM (series often up to 9.22 µM), inactives show at the top dose activation, negative = inhibition, actives largely listed as activators; Huh7 Rab9 promoter-luciferase reporter, luminescence, 24 h; note: % of control where 0% means no effect; nearly all actives have a fitted effect of over 60% in size
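Luciferase signal after 10 min detection reagent at ambient indicates Rab9 promoter upregulation; stably transfected Huh7 cells were treated 24 h with compound in DMSO at 37 °C, 5% CO2.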
An asterisk follows results filed as active; ? = inconclusive; nt = no result shown; ! = not confirmed by another sample; [ ] = dose if it differs, or a comment. Calls come from the whole dose curve; as a rule, active = well fitted curve in the direction sought with a large enough effect; inconclusive = small, poorly fitted or top-dose-only effect, or another doubt; inactive = no such curve, though single readings can be large; an effect the other way counts as inactive or inconclusive. Potency is the fitted concentration of half-maximal effect.

SMILES | ELG1 repair inh | FLuc counter | NPC1 promoter act | SMN2 splice enh | ELG1 genotox | Rab9 prom act
COc1ccccc1NC(=O)Nc1nc(CC(=O)N2CCN(c3ccc(F)cc3)CC2)cs1 | 16µM* | 3% | -7% | nt | -5% | -4%
Cc1nc2ccccc2nc1OCC(=O)Nc1cc(C(F)(F)F)ccc1N1CCOCC1 | -18% | 1% | 0% | 7% | -6% | -4%
Cc1ccc(N2C(=O)CC(Cn3nc(C)cc3C)C2=O)cc1 (stereo unspecified) | -2% | 0% | 1% | -1% | 3% | -5%
COc1ccc(-c2nnc(N(C)C(=O)C3CCCO3)s2)cc1 (stereo unspecified) | ? | 13µM* | 2.5µM* | 11µM* | ? | 2µM*
CSCCOC(=O)COc1ccc(/C=N/NC(=O)c2nn(C)cc2Cl)cc1 | ? | 13µM* | -5% | -22% | 3% | -7%
COc1ccc(NC(=O)NCCC2=CCCCC2)cc1 | ? | ? | 4µM* | 13µM* | ? | 2.8µM*
CCCc1nc2ccccc2c(C(=O)OCC(=O)Nc2ccc(S(=O)(=O)N3CCOCC3)cc2)c1CC | 21µM* | 3% | 3% | -8% | -32% | -11%
Cc1ccc2c(c1)sc1nc(=O)n(-c3cccc(Cl)c3)c(=O)n12 | ? | 6% | 1.6µM* | 11µM*! | ? | 1.6µM*
O=C(O)c1c[nH]ccc1=O | -1% | 4% | 4% | -4% | 0% | -5%
Cc1ccc(Oc2nc(CN3CCOCC3)nc3sc4c(c23)CCC(C)C4)cc1 (stereo unspecified) | 26µM* | -2% | -2% | -18% | -6% | 1%
COc1ccc(/C=C2/C(=O)N(c3c(F)c(F)c(F)c(F)c3F)N=C2C)cc1 | ? | ? | 2% | nt | 13% | -2%
CCOC(=O)c1cnc2c(C)c(Cl)ccc2c1NCCc1ccc(OC)c(OC)c1 | nt | 3% | nt | -27% | nt | nt
CCOc1cc2[nH]c(=S)n(C3CCN(Cc4ccccc4)CC3)c(=O)c2cc1OCC | 2% | 2% | -16% | -29% | 4% | -7%
O=C(/C=C/c1ccc2c(c1)OCO2)Nc1nc(-c2ccc(F)cc2)cs1 | ? | ? | -1% | -61% | 0% | -1%
COc1cc(OC)cc(-c2sc3ccc(OC)cc3c2-c2ccc(O)cc2)c1 | ? | nt | nt | nt | 2% | nt
COCc1nnc(NC(=O)COc2ccc3c(c2)OCO3)s1 | -1% | -12% | -3% | nt | 12% | -5%
COc1cc(Cl)c(C)cc1NC(=O)c1cnn(-c2ccc(C)cc2)c1-n1cccc1 | nt | 0% | nt | nt | nt | nt
CC(NC(=O)COC(=O)c1cc2ccccc2cc1O)c1ccccc1 (stereo unspecified) | 8% | 2% | 10% | nt | -3% | 13%
COc1cc(C(=O)NC2=NCCS2)cc(OC)c1OC | ? | 0% | 2% | ? | -1% | 3%
CC(c1ccco1)N(C(=O)COc1ccc(Cl)cc1)c1ccccn1 (stereo unspecified) | ? | 21µM* | 12% | ? | 8.9µM* | 24%
CCOC(=O)N1CCN(CC(=O)Nc2ccc([N+](=O)[O-])cc2C(=O)Nc2ccccc2F)CC1 | 7.3µM* | 0% | -2% | -19% | -5% | -7%
Cn1c(=O)c2c(nc(NCc3ccco3)n2C/C=C/c2ccccc2)n(C)c1=O | 4.6µM* | 4% | -22% | -55% | -7% | -27%
N#C/C(=C\c1cccc([N+](=O)[O-])c1)C(=O)NCc1cccnc1 | 21µM* | 0% | -3% | 28% | -17% | 0%
CCCCCn1c(N)c(-c2nc3ccccc3s2)c2c([N+](=O)[O-])nn(CC)c(=O)c21 | 2.6µM* | 1% | -5% | -17% | -19% | -2%
CCOc1ccc(CCNC(=O)CCc2nc(-c3ccc(OC)cc3)no2)cc1OCC | -23% | 8% | 1% | -18% | 0% | 1%
SMILES | ELG1 repair inh | FLuc counter | NPC1 promoter act | SMN2 splice enh | ELG1 genotox | Rab9 prom act
Cc1cccc(NC(=O)c2cc3ccccc3oc2=O)c1 | ? | 0.6µM* | 1.1µM* | nt | 2.1µM* | 1.4µM*
CSc1n[nH]c(NCc2ccc(Cl)cc2)n1 | ? | ? | 5% | 27% | -2% | -2%
CC1=NN(c2ccc([N+](=O)[O-])cc2)C(=O)/C1=C\N(C)C | ? | 11µM* | -1% | 5% | ? | 2%
COc1ccc(N2CC(NC(=O)c3cccs3)CC2=O)cc1OC (stereo unspecified) | nt | 1% | nt | nt | nt | nt
N#Cc1c(-c2cccs2)nc(SCc2ccc(Cl)cc2)[nH]c1=O | 5% | -6% | -2% | nt | 1% | -18%
Cc1nc2c(s1)sc1ccccc12 | ? | 24µM* | 12% | -6% | 13% | 7%
CC(=O)Oc1ccc(N(C(C)=O)S(=O)(=O)c2ccc(Cl)cc2)c2ccccc12 | 18µM* | -10% | 1% | nt | -14% | 0%
Cc1ccc(S(=O)(=O)Oc2ccc3ccc(O)cc3c2)cc1 | 8% | -15% | -3% | nt | 1% | -2%
O=C(CSc1nc2ccccc2n1S(=O)(=O)c1cccc([N+](=O)[O-])c1)NCCc1ccccc1 | ? | 2% | -2% | -13% | 0% | -7%
Cc1cccc(OCC(=O)N2CCC(c3ccccc3)C2)c1 (stereo unspecified) | ? | 13µM* | 3.2µM* | 16µM* | 21µM* | 2.8µM*
CC(=O)c1cccc(NC(=O)NCc2ccccn2)c1 | ? | 9.5µM* | ? | 16µM* | 9.2µM* | ?
O=C(N/N=C/c1ccccn1)c1ccc(Cl)cc1 | ? | 8.5µM* | ? | nt | 18µM* | 3.2µM*
COc1cccc(-c2csc(N3CCN(C(=O)NC45CC6CC(CC(C6)C4)C5)CC3)n2)c1 | 23µM* | ? | -6% | -83% | -8% | 2%
COc1ccc(OCCSc2nc(N)cc(N)n2)cc1 | ? | 21µM* | 4µM* | -7% | 0.73µM* | 4µM*
O=C(c1cn(-c2ccccc2)nc1-c1ccccc1)N1CCOCC1 | 13% | ? | -1% | -21% | -3% | 2%
Cc1ccc(-n2c(Cc3noc4ccccc34)n[nH]c2=S)cc1 | 28% | -9% | -1% | nt | -2% | -3%
Clc1ccsc1-c1ccc2ccccc2n1 | ? | 11µM* | ? | ? | ? | ?
Cc1ccc(N=C2C(=O)Nc3ccccc32)cc1 | 21% | ? | 3% | nt | -3% | -1%
CC(=O)Nc1ccccc1C(=O)C(=O)Nc1ccccc1 | ? | 2% | ? | ? | 2% | ?
O=C(CSc1c(Cl)cccc1Cl)NC1CCCc2ccccc21 (stereo unspecified) | 9% | 6% | -5% | -7% | 1% | 13%
